Values joined by “and” are separate entries in the source; they are usually repeats but may differ in a detail not shown here. Equal entries are not always repeated. Results filed as inconclusive are left out. Active and inactive are the calls of the source. Unless noted, the call rests on the fitted dose curve; in most records, active means well fitted curve in the direction sought with a large enough effect; inconclusive means small, poorly fitted or top-dose-only effect, or another doubt; inactive means no such curve, though single readings can be large; an effect the other way counts as inactive or inconclusive.
Tests used:
[1] = Cell Viability - HepG2 (AID 433; calls by dose curve;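 further: potency means the concentration at half of the fitted maximal effect; potency for ATP loss meaning cytotoxicity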); conditions: qHTS
Outline: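 Cytotoxicity is scored as loss of intracellular ATP in HepG2 cells exposed to compounds for 40 h. Concentration-response curves, normalized to DMSO and 100 uM tamoxifen, give AC50 values.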

[2] = Cell Viability - HUV-EC-C (AID 542); conditions: HUV-EC-C endothelial cell viability, qHTS; series mostly up to 92.2 µM; further: nearly all actives have a fitted effect of over 35% in size; further: potency means the concentration at half of the fitted maximal effect; on activity change, negative = cytotoxicity: on the % scale 0 is the no-effect control and ±100 the full control effect
Outline: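 CellTiter-Glo luminescence measured ATP loss in HUV-EC-C cells (1000/well) after 40 hr compound exposure at 37 °C, in complete culture medium. Concentration-response data were Hill-fitted to give AC50.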

[3] = Cell Viability - LYMP2-024 (AID 988); conditions: LYMP2-024 lymphoblastoid cell viability; series mostly up to 92.2 µM; further: nearly all actives have a fitted effect of over 60% in size; further: potency means the concentration at half of the fitted maximal effect;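 on activity change, negative = cytotoxicity: plate controls were DMSO only for no effect and 92 µM tetraoctylammonium bromide for full effect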
Outline: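 Cytotoxicity was taken as a decrease in ATP (CellTiter-Glo luminescence) after 24 hr compound exposure at 37 C of LYMP2-024 lymphoblastoid cells, 2500 cells/well. Concentration-response data were fitted to the Hill equation to give AC50.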

[4] = Cell Viability - LYMP1-002 - Assay at 24 hr (AID 993); conditions: LYMP1-002 lymphoblastoid cells viability; series mostly up to 92.2 µM; further: potency means the concentration at half of the fitted maximal effect; on activity change, negative = cytotoxicity: on the % scale 0 is the no-effect control and ±100 the full control effect
Outline: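 qHTS cytotoxicity at 24 h: CellTiter-Glo ATP luminescence in lymphoblastoid line LYMP1-002 incubated with compound at 37 °C. Concentration-response modeled with the Hill equation for AC50; tetraoctylammonium bromide served as positive control.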

[5] = target: Peroxisome proliferator-activated receptor gamma (Homo sapiens) (UniProt P37231); test: qHTS assay for small molecule agonists of peroxisome proliferator-activated receptor gamma signaling (AID 588536; active means well fitted curve in the direction sought with a large enough effect in the signal ratio, with a control signal flat, not every such curve was filed as active; the % refers to the signal ratio;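 further: 0% = DMSO basal wells and 100% = rosiglitazone at 2 µM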); conditions: HEK293 PPARg-UAS-bla, beta-lactamase ratio, 16 h, percent of rosiglitazone response, DMSO as zero; series mostly up to 76.7 µM
Outline: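 Using GeneBLAzer HEK293 cells, response was quantified by CCF4 fluorescence and normalized between basal DMSO (0%) and rosiglitazone 2 uM (100%); curves yielded half-maximal stimulation concentration and efficacy.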

[6] = qHTS assay for small molecule agonists of retinoid X receptor alpha signaling (AID 588544; calls by dose curve;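 on activation: 0% = DMSO basal wells and 100% = reference agonist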); conditions: HEK293T RXRa-UAS-bla, beta-lactamase reporter, 18 h; 530 nm emission
[7] = target: Retinoic acid receptor RXR-alpha (Homo sapiens) (UniProt P19793); test: as above; conditions: HEK293T RXRa-UAS-bla, beta-lactamase reporter, 18 h; series mostly up to 76.7 µM
[8] = target: Retinoic acid receptor RXR-alpha (Homo sapiens) (UniProt P19793); test: qHTS assay for small molecule antagonists of retinoid X receptor alpha signaling (AID 588546; active means well fitted inhibition curve with a large enough effect in the signal ratio, with a control signal flat, not every such curve was filed as active; the % refers to the signal ratio;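 further: cells stimulated with 9-cis-retinoic acid as agonist; on the % scale 0 is the no-effect control and ±100 the full control effect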); conditions: HEK293T RXRa-UAS-bla, beta-lactamase ratio, antagonist mode
Outline: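 Beta-lactamase reporter inhibition, read as CCF4 fluorescence ratio (ex 405, em 460/530 nm) after 2 h at RT. HEK293T UAS-bla cells, 2500/well, were stimulated with 9-cis-RA at 500 or 100 nM final alongside test compound for 18 h at 37 C.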

[9] = target: Thyroid hormone receptor beta (Homo sapiens) (UniProt P10828); test: qHTS assay for small molecule antagonists of thyroid hormone receptor beta signaling (AID 588547; active means well fitted inhibition curve with a large enough effect in the signal ratio, with a control signal flat, not every such curve was filed as active; the % refers to the signal ratio;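 further: cells stimulated with 0.4 nM T3 agonist during compound exposure; on the % scale 0 is the no-effect control and ±100 the full control effect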); conditions: TR-UAS-bla HEK293, beta-lactamase ratio, antagonist mode, 18 h
Outline: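 TR-UAS-bla GripTite HEK293 cells in 2% charcoal/dextran FBS medium; compounds 0.59 nM to 92 uM with T3 at 0.4nM final, 18 h at 37 C. Beta-lactamase read by CCF4 fluorescence (460/530 nm); Hill fits gave IC50 and efficacy.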

[10] = qHTS assay for small molecule activators of the nuclear factor-kappa B (NF-kB) signaling pathway (AID 651749; active means well fitted activation curve with a large enough effect in the signal ratio; the % refers to the signal ratio; further: % of control where 0% means no effect); conditions: NF-kB-bla ME-180 cells, beta-lactamase FRET ratio, 16 h; activation: stronger effect = higher value
Outline: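 In this qHTS format, compounds acting as activators increase NF-kB-driven beta-lactamase in ME-180 cells, measured as disrupted FRET after 16 hr exposure at 37C and 5% CO2.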

[11] = target: Tumor necrosis factor (Homo sapiens) (UniProt P01375); test: qHTS assay to identify small molecules that stimulate Tumor Necrosis Factor-alpha (TNF-alpha) secretion (AID 651757; active means well fitted curve in the direction sought with a large enough effect in the signal ratio; the % refers to the signal ratio; further: 0% is about no effect); conditions: Human cells, HTRF 665/615 ratio; series mostly up to 92.2 µM
Outline: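 Secreted TNF-alpha quantified by TR-FRET sandwich of two labeled anti-TNF-alpha antibodies, incubated 3 hr at room temperature. Preceded by 17 hr, 37 C compound treatment of THP-1 cells at 3000 cells/well.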

[12] = target: Nuclear receptor subfamily 1 group I member 2 (Rattus norvegicus) (UniProt Q9R1A7); test: qHTS assay for small molecule activators of the rat pregnane X receptor (rPXR) signaling pathway (AID 651751; call rule not given here; further: 0% is about no effect); conditions: rPXR reporter cells, luciferase (One-Glo), 24 h
[13] = target: Cytochrome P450 2C9 (Homo sapiens) (UniProt P11712); test: qHTS Assay for Inhibitors and Substrates of Cytochrome P450 2C9 (AID 883); conditions: recombinant CYP2C9, luciferin-H luminescence, 60 min; series mostly up to 57.1 µM; further: nearly all actives have a fitted effect of over 60% in size; further: potency means the concentration at half of the fitted maximal effect
Outline: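 10nM CYP2C9 + 100uM Luciferin-H (=KM), 25mM KPO4; cpd 10 min 37C; NADPH regen, 60 min 37C; stop/detect with P450 Glo-Buffer 20 min; luminescence. Norm. to 57uM sulphaphenazole as full inhibition.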

[14] = Cell Viability - NIH 3T3 (AID 541); conditions: NIH 3T3 cell viability, qHTS; activity change, negative = cytotoxicity: at 92.2 µM (top of the series);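 further: plate controls were DMSO alone for no effect and tamoxifen positive control for full effect; nearly all actives have a fitted effect of over 25% in size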
Outline: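 Intracellular ATP (CellTiter-Glo luminescence, 20 min at room temperature) measured after 40 hr compound exposure at 37 °C of 1000 NIH 3T3 mouse fibroblasts/well in complete medium; AC50 derived by Hill-equation modelling of qHTS concentration-response curves.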

[15] = Cellular Toxicity (caspase-3) HepG2 (AID 654); conditions: HepG2 caspase-3 activation, luminescence, 0% = DMSO only, 100% = tamoxifen; series mostly up to 92.2 µM;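 further: cells exposed to compound for 16 hours before reading; 0% = DMSO alone and 100% = caspase signal from 100 µM tamoxifen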
Outline: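 Caspase 3/7 activation is measured as a luminescence increase (aminoluciferin substrate) after 16 h compound exposure of human hepatocarcinoma HepG2 cells. AC50 values are Hill fits, scaled between DMSO baseline and 100 uM tamoxifen stimulation.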

[16] = Cellular Toxicity (caspase-3) SHSY5Y (AID 657); conditions: SH-SY5Y caspase-3 activation, DMSO zero, 10 µM staurosporine = 100%; series mostly up to 91.7 µM;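 further: cells exposed to compound for 16 hours at 37 °C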
Outline: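 Cells plated and incubated 5 h at 37 °C, dosed over a concentration range, incubated 16 h, then given Caspase-Glo 3/7 reagent for 1 h at room temperature before luminescence reading. Staurosporine (10 uM) defined full stimulation.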

Nuclear receptor subfamily 1 group I member 2 (Rattus norvegicus), sequence (Q9R1A7 whole entry, looked up): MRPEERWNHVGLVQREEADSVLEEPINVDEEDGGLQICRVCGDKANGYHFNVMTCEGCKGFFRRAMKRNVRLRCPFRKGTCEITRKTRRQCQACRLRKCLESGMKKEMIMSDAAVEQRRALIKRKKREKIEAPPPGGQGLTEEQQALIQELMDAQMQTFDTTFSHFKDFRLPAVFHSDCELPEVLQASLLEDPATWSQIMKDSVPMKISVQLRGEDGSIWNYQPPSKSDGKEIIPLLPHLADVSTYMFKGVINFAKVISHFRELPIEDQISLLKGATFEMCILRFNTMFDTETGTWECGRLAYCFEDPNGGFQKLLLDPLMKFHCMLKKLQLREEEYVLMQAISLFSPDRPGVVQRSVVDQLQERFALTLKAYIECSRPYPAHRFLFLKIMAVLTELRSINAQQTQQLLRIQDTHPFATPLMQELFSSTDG
Tumor necrosis factor (Homo sapiens), sequence (P01375 whole entry, looked up): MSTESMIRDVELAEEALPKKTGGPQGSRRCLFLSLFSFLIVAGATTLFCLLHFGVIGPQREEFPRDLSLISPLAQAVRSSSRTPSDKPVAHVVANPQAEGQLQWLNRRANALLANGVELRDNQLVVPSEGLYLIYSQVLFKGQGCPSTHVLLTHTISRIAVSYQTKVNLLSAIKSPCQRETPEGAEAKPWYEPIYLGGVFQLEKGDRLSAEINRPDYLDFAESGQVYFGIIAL
Thyroid hormone receptor beta (Homo sapiens), sequence (P10828 whole entry, looked up): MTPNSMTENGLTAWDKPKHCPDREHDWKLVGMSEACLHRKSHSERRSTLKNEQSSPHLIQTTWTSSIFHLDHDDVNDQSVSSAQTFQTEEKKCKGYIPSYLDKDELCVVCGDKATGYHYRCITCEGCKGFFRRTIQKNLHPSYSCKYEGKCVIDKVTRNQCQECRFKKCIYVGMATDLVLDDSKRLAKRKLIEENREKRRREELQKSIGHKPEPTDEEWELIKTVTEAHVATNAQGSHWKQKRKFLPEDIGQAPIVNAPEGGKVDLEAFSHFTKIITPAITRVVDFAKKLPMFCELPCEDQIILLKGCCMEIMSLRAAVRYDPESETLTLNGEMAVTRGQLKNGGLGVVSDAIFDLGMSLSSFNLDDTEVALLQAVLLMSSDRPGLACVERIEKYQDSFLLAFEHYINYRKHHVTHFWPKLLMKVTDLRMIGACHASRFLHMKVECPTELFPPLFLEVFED
Cytochrome P450 2C9 (Homo sapiens), sequence (P11712 whole entry, looked up): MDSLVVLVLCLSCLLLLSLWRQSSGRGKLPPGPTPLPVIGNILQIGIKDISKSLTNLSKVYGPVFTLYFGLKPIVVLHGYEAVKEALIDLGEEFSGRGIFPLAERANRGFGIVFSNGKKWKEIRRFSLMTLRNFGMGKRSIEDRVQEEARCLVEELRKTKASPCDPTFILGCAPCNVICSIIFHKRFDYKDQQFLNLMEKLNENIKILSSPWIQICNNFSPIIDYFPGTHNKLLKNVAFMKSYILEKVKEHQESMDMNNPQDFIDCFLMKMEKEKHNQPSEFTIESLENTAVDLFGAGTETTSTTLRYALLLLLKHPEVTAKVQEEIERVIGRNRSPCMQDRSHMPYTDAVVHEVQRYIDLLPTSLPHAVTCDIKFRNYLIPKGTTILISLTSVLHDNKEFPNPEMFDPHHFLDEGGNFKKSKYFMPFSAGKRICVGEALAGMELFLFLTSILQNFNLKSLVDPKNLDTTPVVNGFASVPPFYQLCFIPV
Retinoic acid receptor RXR-alpha (Homo sapiens), sequence (P19793 whole entry, looked up): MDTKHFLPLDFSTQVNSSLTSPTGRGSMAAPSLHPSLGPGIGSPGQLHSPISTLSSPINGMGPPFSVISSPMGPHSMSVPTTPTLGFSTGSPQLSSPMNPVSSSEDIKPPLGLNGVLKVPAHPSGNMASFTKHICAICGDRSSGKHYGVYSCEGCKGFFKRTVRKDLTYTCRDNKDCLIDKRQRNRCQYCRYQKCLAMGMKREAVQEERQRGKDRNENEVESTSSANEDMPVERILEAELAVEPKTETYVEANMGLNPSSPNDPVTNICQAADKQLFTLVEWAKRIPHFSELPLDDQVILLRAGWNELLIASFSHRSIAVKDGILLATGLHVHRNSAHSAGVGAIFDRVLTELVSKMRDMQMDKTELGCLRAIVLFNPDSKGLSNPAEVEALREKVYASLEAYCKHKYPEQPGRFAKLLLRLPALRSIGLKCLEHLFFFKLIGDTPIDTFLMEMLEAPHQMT
Peroxisome proliferator-activated receptor gamma (Homo sapiens), sequence (P37231 whole entry, looked up): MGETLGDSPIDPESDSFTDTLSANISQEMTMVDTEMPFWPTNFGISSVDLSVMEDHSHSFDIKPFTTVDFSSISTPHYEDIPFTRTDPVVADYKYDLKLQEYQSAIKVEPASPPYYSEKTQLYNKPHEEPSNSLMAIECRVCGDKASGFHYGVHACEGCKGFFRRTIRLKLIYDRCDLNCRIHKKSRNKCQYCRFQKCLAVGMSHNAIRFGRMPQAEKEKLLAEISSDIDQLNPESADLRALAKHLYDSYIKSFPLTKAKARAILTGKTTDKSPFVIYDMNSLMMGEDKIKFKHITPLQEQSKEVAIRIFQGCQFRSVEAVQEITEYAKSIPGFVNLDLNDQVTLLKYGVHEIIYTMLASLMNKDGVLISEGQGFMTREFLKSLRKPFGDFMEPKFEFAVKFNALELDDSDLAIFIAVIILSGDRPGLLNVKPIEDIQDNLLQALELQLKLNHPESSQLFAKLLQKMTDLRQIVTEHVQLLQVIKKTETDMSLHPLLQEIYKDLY

Row | SMILES | Potency [1] | Potency [2] | Potency [3] | Potency [4] | outcome [5] | max response [6] | Potency [7] | max response [8] | activity change % (negative = inhibition) [9] | activation [10] | outcome [11] | max response [12] | Potency [13] | activity change, negative = cytotoxicity [14] | outcome [15] | outcome [16]
1 | CCCCCCCCCc1ccc(O)cc1 | > 92 µM (inactive) | 31.6 µM (active) | inactive | inactive | inactive | -5.72% | inactive | 0.938% (inactive) | 4.44% (inactive) | 1.31% (inactive) | inactive | -1.03% (inactive) and 0.419% (inactive) |  |  |  | 
2 | C[N+]1=Cc2cc3c(cc2CC1)OCO3 |  |  |  |  |  |  |  |  |  |  |  |  | inactive |  |  | 
3 | CN1[C@@H]2CC[C@H]1CC(O)C2 (some centres not stated) |  |  |  |  |  |  |  |  |  |  |  |  | inactive |  |  | 
4 | c1cncc([C@H]2CCCCN2)c1 |  |  |  |  |  |  |  |  |  |  |  |  | 7.94 µM (active) |  |  | 
5 | COc1cc2c(c(OC)c1OC)-c1ccc(O)c(=O)cc1[C@@H](NC(C)=O)CC2 |  |  |  |  |  |  |  |  |  |  |  |  | inactive |  |  | 
6 | ClC1=C(Cl)C2(Cl)C3C4CC(C5OC45)C3C1(Cl)C2(Cl)Cl (configuration not stated) | > 92 µM (inactive) | inactive | 39.8 µM (active) | 12.6 µM (active) | inactive |  |  |  | -28.8% (inactive) | -0.275% (inactive) | inactive |  |  | -20.8% (inactive) | inactive | inactive
7 | CCc1cccc(CC)c1N(COC)C(=O)CCl | > 92 µM (inactive) | 50.1 µM (active) | 50.1 µM (active) | inactive | inactive | 19.2% | inactive | -7.04% (inactive) | -17.8% (inactive) and -7.56% (inactive) | -1.33% (inactive) and -2.4% (inactive) | inactive | -3.94% (inactive) and -1.3% (inactive) |  | -147% (active) | inactive | inactive
8 | COP(=S)(OC)Oc1ccc([N+](=O)[O-])cc1 | > 92 µM (inactive) | inactive | inactive | inactive | inactive | -22.5% and 4.79% | inactive | -10.1% (inactive) and -10.7% (inactive) | -2.23% (inactive) and 4.43% (inactive) | -0.601% (inactive) | inactive | 8.93% (inactive) and 0.334% (inactive) |  | -18.8% (inactive) | inactive | inactive
9 | COC(=O)NC(=S)Nc1ccccc1NC(=S)NC(=O)OC | > 92 µM (inactive) | inactive | inactive | inactive | inactive | 18.1% and -8.17% | inactive | -8.67% (inactive) and 3.08% (inactive) | 1.37% (inactive) and 13.1% (inactive) | 0.272% (inactive) and -1.52% (inactive) | inactive | 13.9% (inactive) and 14.6% (inactive) |  | -30% (inactive) | inactive | inactive
10 | ClC(Cl)=C(c1ccc(Cl)cc1)c1ccc(Cl)cc1 | > 92 µM (inactive) | inactive | inactive | inactive | inactive | 8.46% | inactive | -7.07% (inactive) and 0.666% (inactive) | 0.649% (inactive) and 24.3% (inactive) and -8.25% (inactive) | 0.128% (inactive) and -1.11% (inactive) and 0.0255% (inactive) | inactive | 1.57% (inactive) and 5.61% (inactive) and 0.401% (inactive) |  | 7.39% (inactive) and -2.45% (inactive) | inactive | inactive

Source: PubChem BioAssay (NCATS)
